From PubChem BioAssay AID813 (Sanford-Burnham Center for Chemical Genomics, 2007)
Fewer than 10 of roughly 64,000 compounds were called active.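 The calls were made as follows: active = activation factor of at least 2 at 20 µM, relative to controls; inactive = the rest.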 Not all results are given here.

The molecules below were run against Alkaline phosphatase, tissue-nonspecific isozyme (Homo sapiens) (UniProt P05186) (assay: stimulation of alkaline phosphatase TNAP activity – biochemical, luminescent, intermediate phosphate acceptor level, primary screen (AID 813)). Conditions: purified TNAP, CDP-star luminescence, 100 mM DEA, 30 min; at 20 µM; stronger effect = higher value; scale: 0 levamisole-inhibited, 1 vehicle-only enzyme.
Alkaline phosphatase, tissue-nonspecific isozyme (Homo sapiens), sequence (P05186 whole entry, looked up): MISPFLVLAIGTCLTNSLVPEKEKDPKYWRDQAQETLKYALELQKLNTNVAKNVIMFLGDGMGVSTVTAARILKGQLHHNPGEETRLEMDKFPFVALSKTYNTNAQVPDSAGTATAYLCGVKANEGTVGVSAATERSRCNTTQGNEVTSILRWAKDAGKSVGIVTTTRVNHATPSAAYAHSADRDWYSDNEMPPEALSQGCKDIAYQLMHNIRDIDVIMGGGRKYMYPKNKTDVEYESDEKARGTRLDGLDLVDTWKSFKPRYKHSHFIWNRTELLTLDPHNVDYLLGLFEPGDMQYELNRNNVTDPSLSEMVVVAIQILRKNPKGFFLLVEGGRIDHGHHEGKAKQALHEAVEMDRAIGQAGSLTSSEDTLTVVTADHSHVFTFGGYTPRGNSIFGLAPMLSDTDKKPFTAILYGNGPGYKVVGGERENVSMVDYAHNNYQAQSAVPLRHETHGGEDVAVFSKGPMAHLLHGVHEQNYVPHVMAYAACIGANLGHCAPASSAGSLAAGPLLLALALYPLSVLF

Activation factor, inactive:
CCn1cc(C(=O)N2CCN(C3CCCCC3)CC2)c2cc(OC)c(OC)cc2c1=O 0.9
COc1ccc(C(=O)N(CCN2CCOCC2)CC(=O)NC2CCCC2)cc1OC 0.9
Cc1ccc(-c2noc(CSc3nnc(-c4ccccc4)n3C)n2)cc1 1
CCn1c(SCC(=O)Nc2cc(C)c(Cl)cc2OC)nnc1-c1ccco1 1
CCOC(=O)c1cccc(NC(=O)C2CCCN(S(=O)(=O)c3cnc[nH]3)C2)c1 (stereo unspecified) 0.9
O=C1CN(C(=O)COC(=O)C2CC(=O)N(Cc3ccco3)C2)c2ccccc2N1 (stereo unspecified) 0.9
O=C(COc1ccc2c3c(c(=O)oc2c1)CCC3)NC1CCCCC1 1
O=C(Nc1ccon1)c1sc2ccccc2c1Cl 1
Cc1cc(=O)n2c3c(cccc13)CCC2 0.9
CCc1cccc(C)c1NC(=O)CSc1nnc(-c2ccco2)n1N 1.1
Cc1ccc(S(=O)(=O)N2CCC(C(=O)OCC(=O)N3CC(=O)Nc4ccccc43)CC2)cc1 0.9
COc1ccccc1-n1c(CNC(=O)c2ccccc2)nnc1SCC(=O)Nc1nnc(C)s1 1
O=C(O)c1ccc(COc2c(F)c(F)cc(F)c2F)o1 0.8
O=C(CCN1C(=O)c2ccccc2C1=O)Nc1ccncc1 1
COc1ccc(-n2c(SCC(=O)Nc3ccc4c(c3)OCO4)nnc2C(C)N2CCCCC2)cc1 (stereo unspecified) 1
CCOC(=O)C1C(=O)OC2(CCCC2)C1C(=O)OCC (stereo unspecified) 0.9
COc1ccc(C2C(C#N)=C(N)Oc3cc(N)ccc32)cc1OC (stereo unspecified) 1
CCOc1ccc(CCNC(=O)C(CC)n2nc(C)n3c(cc4sccc43)c2=O)cc1OCC (stereo unspecified) 1
O=C(O)CC(c1ccccc1)n1cnnn1 (stereo unspecified) 1
CSc1ccc(S(=O)(=O)NCc2ccc(Cl)cc2)cc1 0.8
CCOC(=O)CSc1nc2c(c(=O)n(Cc3ccccc3Cl)c(=O)n2C)n1C 0.9
CC(C)(CNCC(O)c1ccccc1)N1CCOCC1 (stereo unspecified) 0.9
COc1ccc(S(=O)(=O)N2CCN(c3ncnc4c(-c5ccccc5)nsc34)CC2)cc1 0.9
Cc1ccc(S(=O)(=O)NCC(=O)N(CC(=O)NC2CCCCC2)Cc2ccco2)cc1 0.9
O=C(OCC(=O)N1CCN(C(=O)c2ccco2)CC1)c1ccccc1Cc1ccccc1 1
O=C(COc1ccccc1Cl)Nn1cnnc1 0.9
NC(=O)c1ccsc1NC(=O)c1ccco1 0.8
COc1ccccc1N1CCN(Cc2ccc(OC)c3ccccc23)CC1 0.9
Cc1cc(N2CCCC2=O)cc(C)c1S(N)(=O)=O 0.9
Nc1nnc(C2CCCC2)s1 0.9
COc1ccc2nc(NC3=NCN(CC4CCCO4)CN3)nc(C)c2c1 (stereo unspecified) 0.9
Cc1ccc2c(C(=O)CN3CCCC3)c(C)[nH]c2c1 0.9
O=C(CCCN1C(=O)CCC1=O)Nc1ccc(Cl)c(C(F)(F)F)c1 0.9
Cc1cc(Nc2ccccc2)n(CCC#N)n1 1
CCOc1ccc(OCC)c(NC(=O)CSc2nnc(Cn3cnc4ccccc43)n2C)c1 0.9
CCCCOc1ccc(C(=O)NCc2ccco2)cc1 0.9
CN(C)Cc1c(O)ccc2occ(C(O)c3ccccc3)c12 (stereo unspecified) 0.9
O=C1c2ccccc2C(O)N1Cc1ccccc1 (stereo unspecified) 1
COC(=O)[C@H](Cc1ccccc1)NC(=O)Nc1ccc(S(N)(=O)=O)cc1 0.9
Cc1cc(C)nc(NC2=NCC(=O)N2c2ccc(Cl)cc2)n1 0.9
COc1cc(OC)c(C(=O)NC2CC(C)(C)NC(C)(C)C2)cc1OC 1
CCCNC(=O)C1CC(=O)N(c2ccc(OCC(=O)Nc3cccc(C)c3C)cc2)C1 (stereo unspecified) 1
O=C(CCN1C(=O)COc2ccccc21)NCCCN1CCN(c2ccc(F)cc2)CC1 0.9
Cc1ccc(S(=O)(=O)NC(C)C(=O)Nc2ccccc2C(=O)N2CCCC2)cc1 (stereo unspecified) 0.9
CC(=NCc1ccco1)C1=C(O)c2ccccc2C1=O 0.9
Cc1ccc(S(=O)(=O)NCc2csc(C)n2)c(C)c1 0.9
Cc1cc(N2C(=O)C(=O)/C(=C(/O)c3ccccc3)C2c2cccc(Br)c2)no1 (stereo unspecified) 1
CCn1c(=N)n(CC(=O)c2cccc(OC)c2)c2ccccc21 1
CCOC(=O)c1cccc(NC(=O)CCn2nnc3ccccc32)c1 0.9
O=C(C1CCCO1)N(Cc1ccccc1)c1ccccc1 (stereo unspecified) 0.9
CC/C(=N\O)C(C)(C)/[N+]([O-])=C/c1ccc(Br)cc1 0.9
CCCOc1ccc(CN(CCO)CCO)cc1C(=O)OC 0.9
O=C(Cc1c(F)cccc1Cl)N1CCN(C(=O)c2ccco2)CC1 0.8
CC1Cc2nc(SCC(=O)Nc3ccccc3F)n(C)c(=O)c2S1 (stereo unspecified) 1
O=S(=O)(O)c1nc2ccccc2n1Cc1ccc(Cl)cc1Cl 0.9
CCOC(=O)c1c(C2CC2)csc1NC(=O)CSCc1c(C)noc1C 0.9
Cc1cccc(N)c1SC1CCCCC1O (stereo unspecified) 0.9
CC(=O)N1CCc2cc(S(=O)(=O)Nc3ccccc3N3CCN(C)CC3)ccc21 1
O=C1CC(Cc2ccccc2)C(=O)N1c1ccc(Cl)cn1 (stereo unspecified) 1
CCOC(=O)CNC(=O)c1nn(-c2cccc(OC)c2)c(=O)c2ccccc12 0.9
CCOC(=O)N1CCN(C(=O)Cc2ccc(-n3c(=S)[nH]c4ccccc4c3=O)cc2)CC1 1
O=C(CN1CCN(c2ccc(F)cc2)CC1)Nc1cccc(C(F)(F)F)c1 0.9
Cc1cccc(N2CC(C)Cn3c2nc2c3c(=O)n(CC(=O)OCc3ccccc3)c(=O)n2C)c1 (stereo unspecified) 0.9
O=C(CN1CCN(C(=O)c2cccc(F)c2)CC1)Nc1ccccc1F 1.1
CC1CN(C(=O)CN2C(=O)NC(C)(c3ccccc3)C2=O)CC(C)O1 (stereo unspecified) 0.9
Cc1ccc(S(=O)(=O)NCC(=O)OCC(=O)N2CCc3ccccc32)cc1 0.8
